# Assay results published in publication PMC5540273 (PLoS ONE, 2017).
# Like-named read-outs stand apart in the source and are kept apart here.
# Tests used:
# [1] = system: FGFR1; conditions: concentration: 1 μM,replicates: in singlicate; n = 1
# [2] = system: FGFR2; conditions: concentration: 1 μM,replicates: in singlicate; n = 1
# [3] = system: FGFR3; conditions: concentration: 1 μM,replicates: in singlicate; n = 1
# [4] = system: FGFR4; conditions: concentration: 1 μM,replicates: in singlicate; n = 1
# [5] = system: FGR; conditions: concentration: 1 μM,replicates: in singlicate; n = 1
# [6] = system: FLT1; conditions: concentration: 1 μM,replicates: in singlicate; n = 1
# [7] = system: FLT3-autoinhibited; conditions: concentration: 1 μM,replicates: in singlicate; n = 1
# [8] = system: FLT3; conditions: concentration: 1 μM,replicates: in singlicate; n = 1
# [9] = system: FLT4; conditions: concentration: 1 μM,replicates: in singlicate; n = 1
# [10] = system: FRK; conditions: concentration: 1 μM,replicates: in singlicate; n = 1
# [11] = system: FYN; conditions: concentration: 1 μM,replicates: in singlicate; n = 1
# [12] = system: GAK; conditions: concentration: 1 μM,replicates: in singlicate; n = 1
# [13] = system: T1, GCN2(Kin.Dom.2,S808G); conditions: concentration: 1 μM,replicates: in singlicate; n = 1
# T1 construct: gene EIF2AK4
# [14] = system: GRK1; conditions: concentration: 1 μM,replicates: in singlicate; n = 1
# [15] = system: T2, GRK2; conditions: concentration: 1 μM,replicates: in singlicate; n = 1
# T2 construct: gene ADRBK1
# [16] = system: T3, GRK3; conditions: concentration: 1 μM,replicates: in singlicate; n = 1
# T3 construct: gene ADRBK2
# [17] = system: GRK4; conditions: concentration: 1 μM,replicates: in singlicate; n = 1
# [18] = system: GRK7; conditions: concentration: 1 μM,replicates: in singlicate; n = 1
# [19] = system: GSK3A; conditions: concentration: 1 μM,replicates: in singlicate; n = 1
# [20] = system: GSK3B; conditions: n = 1
# [21] = concentration: 1 μM,replicates: in singlicate
# 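Note: KINOMEscan kinase panel screen.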
smiles,measurement,setting,value
FC(F)(F)c1cc(Br)cc(Nc2nccc(-c3cnn4ncccc34)n2)c1 [GW810578],%Inh,[1],4%
same,%Inh,[2],0%
same,%Inh,[3],0%
same,%Inh,[4],77%
same,%Inh,[5],16%
same,%Inh,[6],30%
same,%Inh,[7],70%
same,%Inh,[8],95.7%
same,%Inh,[9],6%
same,%Inh,[10],0%
same,%Inh,[11],0%
same,%Inh,[12],20%
same,%Inh,[13],12%
same,%Inh,[14],7%
same,%Inh,[15],14%
same,%Inh,[16],8%
same,%Inh,[17],0%
same,%Inh,[18],10%
same,%Inh,[19],90.4%
same,%Inh,[20]; [21],89%
Cn1ccc2ncnc(Oc3ccc(NC(=O)Nc4cccc(C(F)(F)F)c4)c(F)c3)c21,%Inh,[1],0%
same,%Inh,[2],14%
same,%Inh,[3],5%
same,%Inh,[4],3%
same,%Inh,[5],3%
same,%Inh,[6],98.9%
same,%Inh,[7],38%
same,%Inh,[8],98%
same,%Inh,[9],99.9%
same,%Inh,[10],85%
same,%Inh,[11],10%
same,%Inh,[12],12%
same,%Inh,[13],26%
same,%Inh,[14],15%
same,%Inh,[15],0%
same,%Inh,[16],0%
same,%Inh,[17],24%
same,%Inh,[18],0%
same,%Inh,[19],2%
same,%Inh,[20]; [21],7%
COc1cccc(C2=C(Nc3cccc(Cl)c3)C(=O)NC2=O)c1 [SB-341556],%Inh,[1],21%
same,%Inh,[2],23%
same,%Inh,[3],29%
same,%Inh,[4],15%
same,%Inh,[5],5%
same,%Inh,[6],13%
same,%Inh,[7],4%
same,%Inh,[8],0%
same,%Inh,[9],15%
same,%Inh,[10],16%
same,%Inh,[11],25%
same,%Inh,[12],12%
same,%Inh,[13],0%
same,%Inh,[14],27%
same,%Inh,[15],0%
same,%Inh,[16],22%
same,%Inh,[17],27%
same,%Inh,[18],0%
same,%Inh,[19],70%
same,%Inh,[20]; 1 µM,35%
CCn1c(-c2nonc2N)nc2cncc(Br)c21 [SB-738004],%Inh,[1],3%
same,%Inh,[2],69%
same,%Inh,[3],24%
same,%Inh,[4],2%
same,%Inh,[5],17%
same,%Inh,[6],21%
same,%Inh,[7],53%
same,%Inh,[8],0%
same,%Inh,[9],19%
same,%Inh,[10],0%
same,%Inh,[11],0%
same,%Inh,[12],17%
same,%Inh,[13],0%
same,%Inh,[14],32%
same,%Inh,[15],12%
same,%Inh,[16],69%
same,%Inh,[17],0%
same,%Inh,[18],16%
same,%Inh,[19],29%
same,%Inh,[20]; [21],40%
Cn1cc(-c2cccc3c(N)c(C(N)=O)nnc23)cn1,%Inh,[1],25%
same,%Inh,[2],2%
same,%Inh,[3],12%
same,%Inh,[4],9%
same,%Inh,[5],9%
same,%Inh,[6],0%
same,%Inh,[7],30%
same,%Inh,[8],27%
same,%Inh,[9],15%
same,%Inh,[10],2%
same,%Inh,[11],1%
same,%Inh,[12],36%
same,%Inh,[13],16%
same,%Inh,[14],23%
same,%Inh,[15],7%
same,%Inh,[16],0%
same,%Inh,[17],40%
same,%Inh,[18],36%
same,%Inh,[19],7%
same,%Inh,[20]; [21],20%
Cl.Nc1n[nH]c2cc(-c3ccccn3)ccc12 [GSK2189892],%Inh,[1],0%
same,%Inh,[2],15%
same,%Inh,[3],0%
same,%Inh,[4],0%
same,%Inh,[5],10%
same,%Inh,[6],19%
same,%Inh,[7],0%
same,%Inh,[8],0%
same,%Inh,[9],0%
same,%Inh,[10],1%
same,%Inh,[11],0%
same,%Inh,[12],0%
same,%Inh,[13],0%
same,%Inh,[14],0%
same,%Inh,[15],0%
same,%Inh,[16],0%
same,%Inh,[17],0%
same,%Inh,[18],0%
same,%Inh,[19],4%
same,%Inh,[20]; [21],0%
CCCC(=O)Nc1n[nH]c2ncccc12 [SB-601436],%Inh,[1],0%
same,%Inh,[2],0%
same,%Inh,[3],0%
same,%Inh,[4],0%
same,%Inh,[5],30%
same,%Inh,[6],0%
same,%Inh,[7],0%
same,%Inh,[8],13%
same,%Inh,[9],0%
same,%Inh,[10],0%
same,%Inh,[11],0%
same,%Inh,[12],0%
same,%Inh,[13],0%
same,%Inh,[14],13%
same,%Inh,[15],0%
same,%Inh,[16],0%
same,%Inh,[17],0%
same,%Inh,[18],11%
same,%Inh,[19],38%
same,%Inh,[20]; 1 µM,9%
c1ccc(Oc2ccc(Nc3ccnc4ccc(-c5ccccn5)cc34)cc2)cc1 [GW407034],%Inh,[1],0%
same,%Inh,[2],34%
same,%Inh,[3],25%
same,%Inh,[4],4%
same,%Inh,[5],69%
same,%Inh,[6],14%
same,%Inh,[7],0%
same,%Inh,[8],0%
same,%Inh,[9],3%
same,%Inh,[10],38%
same,%Inh,[11],62%
same,%Inh,[12],17%
same,%Inh,[13],1%
same,%Inh,[14],0%
same,%Inh,[15],0%
same,%Inh,[16],46%
same,%Inh,[17],16%
same,%Inh,[18],0%
same,%Inh,[19],7%
same,%Inh,[20]; [21],9%
NC(=O)c1ccc(-c2cc3ncnc(SCC(=O)O)c3s2)cc1,%Inh,[1],0%
same,%Inh,[2],0%
same,%Inh,[3],0%
same,%Inh,[4],0%
same,%Inh,[5],14%
same,%Inh,[6],4%
same,%Inh,[7],2%
same,%Inh,[8],20%
same,%Inh,[9],0%
same,%Inh,[10],0%
same,%Inh,[11],0%
same,%Inh,[12],45%
same,%Inh,[13],0%
same,%Inh,[14],30%
same,%Inh,[15],0%
same,%Inh,[16],0%
same,%Inh,[17],0%
same,%Inh,[18],0%
same,%Inh,[19],14%
same,%Inh,[20]; [21],0%
CN(c1ccccc1CNc1nc(Nc2ccc3c(c2)CC(=O)N3)ncc1C(F)(F)F)S(C)(=O)=O,%Inh,[1],68%
same,%Inh,[2],64%
same,%Inh,[3],47%
same,%Inh,[4],11%
same,%Inh,[5],37%
same,%Inh,[6],53%
same,%Inh,[7],19%
same,%Inh,[8],99.5%
same,%Inh,[9],85%
same,%Inh,[10],54%
same,%Inh,[11],0%
same,%Inh,[12],45%
same,%Inh,[13],0%
same,%Inh,[14],12%
same,%Inh,[15],0%
same,%Inh,[16],0%
same,%Inh,[17],7%
same,%Inh,[18],47%
same,%Inh,[19],64%
same,%Inh,[20]; [21],0%
Nc1nccc(-c2ccc3c(N)n[nH]c3c2)n1 [GSK1034945],%Inh,[1],0%
same,%Inh,[2],0%
same,%Inh,[3],0%
same,%Inh,[4],12%
same,%Inh,[5],15%
same,%Inh,[6],6%
same,%Inh,[7],2%
same,%Inh,[8],0%
same,%Inh,[9],11%
same,%Inh,[10],0%
same,%Inh,[11],32%
same,%Inh,[12],15%
same,%Inh,[13],0%
same,%Inh,[14],100%
same,%Inh,[15],0%
same,%Inh,[16],40%
same,%Inh,[17],52%
same,%Inh,[18],0%
same,%Inh,[19],0%
same,%Inh,[20]; [21],19%
